According to PubChem BioAssay:
“And” between values parts separate entries of the source, which are not always exact repeats. Equal entries are not always repeated.

assay: HTB85 osteosarcoma cell growth inhibition, synergistic combos for chromothripsis tumors, BGB or cisplatin IC20 combos (AID 1671453); conditions: HTB85 osteosarcoma cells, drug combinations, measured here: with BGB IC20, at 0.5 µM, stronger effect = higher value;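 also: cells exposed for 96 hours before readout; 0% = vehicle DMSO and 100% = high DMSO killing control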

With `COc1ccccc1S(=O)(=O)Nc1ccc2c(c1)CN(C)C(=O)N2` as the molecule, how does the inhibition read?
Its inhibition is 9.14%.

For `Cc1cc(C#N)cc(C)c1Oc1nc(Nc2ccc(C#N)cc2)nc(N)c1Br`, which inhibition is on record?
Its inhibition is -12.9%.

For `Nc1ncn(C2OC(CO)C(O)C2O)c(=O)n1` (stereo not drawn), which inhibition is on record?
Its inhibition is -12.6%.

For `Cc1cc(C)c(Nc2ccnc(Nc3ccc(C#N)cc3)n2)c(C)c1`, which inhibition is on record?
Its inhibition is 4.79%.

Which inhibition does the source give for `COc1ccc(CC(N)C(=O)NC2C(CO)OC(n3cnc4c(N(C)C)ncnc43)C2O)cc1` (stereo not drawn) here?
The inhibition was 84.1% and 96.2%.

Which inhibition does the source give for `O=c1ccn(C2OC(CO)C(O)C2O)c(=O)[nH]1` (stereo not drawn) here?
The inhibition was 10.2% and -46.4%.

Which inhibition does the source give for `CC=C1NC(=O)C2CSSCCC=CC(CC(=O)NC(C(C)C)C(=O)N2)OC(=O)C(C(C)C)NC1=O` (stereo not drawn) here?
Its inhibition is 99.8%.

Which inhibition does the source give for `CN(C)CC(=O)Nc1ccc2[nH]c(=O)c3ccccc3c2c1` here?
The inhibition was -8.36% and -5.68% and -25.9%.

Which inhibition does the source give for `CC1OC(n2cc(F)c(=O)[nH]c2=O)C(O)C1O` (stereo not drawn) here?
The inhibition was -38.6%.

Which inhibition does the source give for `Nc1ccn(C2OC(CO)C(O)C2(F)F)c(=O)n1` (stereo not drawn) here?
Its inhibition is 76.2% and 85.7% and 83.4%.

For `Cc1cn(C2CC(N=[N+]=[N-])C(CO)O2)c(=O)[nH]c1=O` (stereo not drawn), which inhibition is on record?
Its inhibition is -44.2% and -2.77%.

Which inhibition does the source give for `CC(C=CC(=O)NO)=CC(C)C(=O)c1ccc(N(C)C)cc1` (stereo not drawn) here?
The inhibition was 97.4%.

With `NC(=S)NN=Cc1ncccc1N` as the molecule, how does the inhibition read?
Its inhibition is -17.3%.

With `CC(C)(C#N)c1ccc(N2C(=O)OCc3cnc4ccc(-c5cnc6ccccc6c5)cc4c32)cc1` as the molecule, how does the inhibition read?
Its inhibition is 2.55%.

With `CC1CN(c2c(F)c(N)c3c(=O)c(C(=O)O)cn(C4CC4)c3c2F)CC(C)N1` (stereo not drawn) as the molecule, how does the inhibition read?
Its inhibition is -7.64%.

For `CCCCN(Cc1ccc(C(=O)NO)cc1)C(=O)Nc1ccccc1`, which inhibition is on record?
The inhibition was 8.29% and 2.56%.

For `O=c1[nH]cnc2c1ncn2C1OC(CO)C(O)C1O` (stereo not drawn), which inhibition is on record?
The inhibition was -29.3% and -11.2%.

For `Cc1cc(C=CC#N)cc(C)c1Nc1ccnc(Nc2ccc(C#N)cc2)n1`, which inhibition is on record?
Its inhibition is -9.74%.
